Assay [1] can be described thus: ATG_M_32_CIS: Attagene CIS-FACTORIAL HepG2 Assay for M32 Transcription Factor (Internal Marker) (AID 2282949).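 Further: background control marker of the multiplexed CIS panel rather than a real target.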 Particulars: HepG2 Attagene cis-factorial M32 reporter, mRNA; actives raise or lower the signal. Summed up:
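Internal background marker read-out: RT-PCR/capillary electrophoresis fluorescence of reporter transcripts from transiently transfected HepG2 cells after 24 h chemical exposure. Activity fitted bidirectionally relative to DMSO negative control.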

In assay [2] the target is Hypoxia-inducible factor 1-alpha (Homo sapiens) (UniProt Q16665). The assay is described as follows: ATG_HIF1a_CIS: Attagene CIS-FACTORIAL HepG2 Assay for human Hypoxia Inducible Factor 1 (HIF1A) (AID 2282951). The conditions noted are these: HepG2 Attagene cis-factorial HIF1a reporter transcription; actives raise or lower the signal. The gist of the method:
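RT-PCR/capillary electrophoresis fluorescence readout of reporter transcripts from endogenous-TF-driven cis elements in transfected HepG2 cells, 24 h exposure; activity fitted in both directions against DMSO controls.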

The target in assay [3] is Hepatocyte nuclear factor 6 (Homo sapiens) (UniProt Q9UBC0). Briefly: ATG_HNF6_CIS: Attagene CIS-FACTORIAL HepG2 Assay for human Hepatocyte Nuclear Factor 6 (HNF6) (AID 2282952). Particulars: HepG2 Attagene cis-factorial HNF6 reporter transcription; actives raise or lower the signal. Summed up: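 HepG2 cells transiently transfected with cis-element-driven multiple reporter transcription units, dosed 24 h; reporter mRNA quantified by RT-PCR, FAM primer extension, HpaI digestion and capillary electrophoresis; bidirectional fit versus DMSO baseline.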
Chain of Hepatocyte nuclear factor 6 (Homo sapiens) (Q9UBC0 whole entry, looked up): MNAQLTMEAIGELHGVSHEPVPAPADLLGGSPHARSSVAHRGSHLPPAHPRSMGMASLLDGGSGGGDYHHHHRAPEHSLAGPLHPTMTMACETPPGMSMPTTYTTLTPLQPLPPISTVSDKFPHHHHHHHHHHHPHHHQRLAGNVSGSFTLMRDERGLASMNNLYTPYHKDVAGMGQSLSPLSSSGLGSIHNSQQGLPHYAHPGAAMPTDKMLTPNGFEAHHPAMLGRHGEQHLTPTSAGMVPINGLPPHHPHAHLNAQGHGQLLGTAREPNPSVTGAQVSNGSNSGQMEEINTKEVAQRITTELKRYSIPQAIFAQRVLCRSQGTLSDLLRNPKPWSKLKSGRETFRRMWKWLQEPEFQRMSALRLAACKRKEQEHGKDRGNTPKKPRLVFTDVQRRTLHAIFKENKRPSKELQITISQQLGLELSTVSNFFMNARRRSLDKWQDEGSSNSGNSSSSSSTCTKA

Assay [4] concerns the target Heat shock factor protein 1 (Homo sapiens) (UniProt Q00613). Briefly: ATG_HSE_CIS: Attagene CIS-FACTORIAL HepG2 Assay for human Heat Shock Transcription Factor 1 (HSE) (AID 2282953). The conditions noted are these: HepG2 HSE cis-reporter, Attagene RNA transcription; actives raise or lower the signal. The gist of the method:
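After a 24 h incubation with test chemical, transfected HepG2 cells were harvested for RNA; reporter transcripts were measured by RT-PCR and capillary electrophoresis. Values reflect gain or loss of signal relative to DMSO.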

Assay [5] in a line: ATG_MRE_CIS: Attagene CIS-FACTORIAL HepG2 Assay for human Metal Responsive Element (MRE) (AID 2282954). The conditions noted are these: HepG2 MRE cis-reporter transcription, Attagene multiplex; actives raise or lower the signal. The gist of the method:
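After a 24 h chemical exposure, transiently transfected HepG2 cells yield RNA whose reporter sequences are amplified, FAM-labelled and sized by capillary electrophoresis. Curves are fitted bidirectionally relative to DMSO.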

Assay [6] deals with Paired box protein Pax-6 (Homo sapiens) (UniProt P26367). Briefly: ATG_Pax6_CIS: Attagene CIS-FACTORIAL HepG2 Assay for human Paired Box 6 (PAX6) (AID 2282956). Particulars: HepG2 CIS-FACTORIAL PAX6 reporter transcription, RNA readout; actives raise or lower the signal. Summed up:
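Transient MRTU transfection of HepG2 → compound exposure 24 h → TriZol RNA, oligo(dT) RT → PCR, 6-FAM primer extension, HpaI cut → capillary electrophoresis; activity fitted both directions against DMSO.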

The nature of assay [7]: ATG_PXRE_CIS: Attagene CIS-FACTORIAL HepG2 Assay for human Pregnane X Receptor Element (PXRE) (AID 2282957). Particulars: HepG2 Attagene CIS-FACTORIAL PXRE reporter, mRNA; actives raise or lower the signal. The gist of the method:
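HepG2 cells transiently transfected with cis-regulated multiple reporter transcription units; endogenous factor activity measured as reporter mRNA 24 h after dosing. RT-PCR, fluorescent primer extension, HpaI digestion, capillary electrophoresis; bidirectional fit versus DMSO baseline.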

A short description of assay [8]: ATG_RORE_CIS: Attagene CIS-FACTORIAL HepG2 Assay for human RAR-related Orphan Receptor Element (RORE) (AID 2282959). Particulars: HepG2 Attagene cis-factorial RORE reporter, mRNA; actives raise or lower the signal. Summed up: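 Readout: fluorescent reporter mRNA by RT-PCR plus capillary electrophoresis, 24 h after dosing transfected HepG2 cells. Endogenous transcription factor activity on a cis promoter element is measured. Gain or loss of signal fitted against DMSO.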

Assay [9] can be described thus: ATG_Sox_CIS: Attagene CIS-FACTORIAL HepG2 Assay for human SRY-box transcription factor (SOX) (AID 2282960). Particulars: HepG2 Attagene cis-factorial SOX reporter, mRNA; actives raise or lower the signal. Summed up:
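Read-out: fluorescent RT-PCR products of SOX1-linked reporter transcripts resolved by capillary electrophoresis, fitted bidirectionally against DMSO. Transiently transfected HepG2 cells, 24 h after chemical exposure, endogenous transcription factor activity.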

The target of assay [10] is Transcription factor Sp1 (Homo sapiens) (UniProt P08047). The assay is described as follows: ATG_Sp1_CIS: Attagene CIS-FACTORIAL HepG2 Assay for human Specificity Protein 1 (Sp1) (AID 2282961). The conditions noted are these: HepG2 Sp1 cis-reporter transcription, actives raise or lower the signal. The gist of the method:
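Read-out: fluorescence of 6-FAM-labeled, HpaI-digested RT-PCR products separated by capillary electrophoresis. HepG2 cells carried transfected cis-element reporter units and were exposed to chemicals for 24 h; gain or loss of signal fitted relative to DMSO.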

A short description of assay [11]: ATG_SREBP_CIS: Attagene CIS-FACTORIAL HepG2 Assay for human Sterol Regulatory Element Binding (SREBP) (AID 2282962). Particulars: HepG2 Attagene cis-factorial SREBP reporter, mRNA; actives raise or lower the signal. Summed up:
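Transfected HepG2 (cis-regulated reporter library, endogenous TFs) → compound 24 h → total RNA → oligo(dT) RT → reporter-specific PCR → FAM primer extension, HpaI cut → CE fluorescence. Fit bidirectional vs DMSO.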

The target of assay [12] is Signal transducer and activator of transcription 3 (Homo sapiens) (UniProt P40763). The assay is described as follows: ATG_STAT3_CIS: Attagene CIS-FACTORIAL HepG2 Assay for human Signal Transducer and Activator of Transcription 3 (STAT3) (AID 2282963). Particulars: HepG2, Attagene cis-factorial STAT3 reporter transcription; actives raise or lower the signal. Summed up: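 After a 24 h compound incubation, total RNA from MRTU-transfected HepG2 cells was converted to cDNA and reporter sequences PCR-amplified, labelled and profiled by capillary electrophoresis. Gain and loss of signal were referenced to DMSO.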
Chain of Signal transducer and activator of transcription 3 (Homo sapiens) (P40763 whole entry, looked up): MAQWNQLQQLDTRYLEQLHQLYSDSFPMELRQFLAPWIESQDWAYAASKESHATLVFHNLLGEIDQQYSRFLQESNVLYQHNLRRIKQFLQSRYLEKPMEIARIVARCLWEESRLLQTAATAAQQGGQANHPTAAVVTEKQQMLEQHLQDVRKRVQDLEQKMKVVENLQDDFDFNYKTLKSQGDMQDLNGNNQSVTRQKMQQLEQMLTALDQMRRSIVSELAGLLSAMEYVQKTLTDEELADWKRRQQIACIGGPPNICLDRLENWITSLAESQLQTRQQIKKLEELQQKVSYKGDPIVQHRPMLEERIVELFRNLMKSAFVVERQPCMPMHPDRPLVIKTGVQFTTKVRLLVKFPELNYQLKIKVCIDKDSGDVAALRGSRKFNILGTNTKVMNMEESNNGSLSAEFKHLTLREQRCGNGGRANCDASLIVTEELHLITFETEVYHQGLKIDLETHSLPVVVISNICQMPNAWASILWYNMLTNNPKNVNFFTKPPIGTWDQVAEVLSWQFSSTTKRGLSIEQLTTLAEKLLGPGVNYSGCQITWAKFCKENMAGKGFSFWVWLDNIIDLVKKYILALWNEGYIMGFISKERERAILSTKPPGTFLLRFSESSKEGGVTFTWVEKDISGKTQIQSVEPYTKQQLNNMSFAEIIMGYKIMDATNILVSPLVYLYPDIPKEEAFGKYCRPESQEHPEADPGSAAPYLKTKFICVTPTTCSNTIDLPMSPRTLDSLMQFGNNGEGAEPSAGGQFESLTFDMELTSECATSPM

A short description of assay [13]: ATG_TA_CIS: Attagene CIS-FACTORIAL HepG2 Assay for human TA Basal Promoter (AID 2282964). The conditions noted are these: HepG2 Attagene CIS-factorial TA basal promoter reporter; actives raise or lower the signal. Summed up: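 Multiplexed mRNA reporter assay, HepG2, 24 h. Reporter cDNA amplified, 6-FAM primer-extended, HpaI-cut, CE-sized; DMSO = negative control and baseline.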

Assay [14] in a line: ATG_TCF_b_cat_CIS: Attagene CIS-FACTORIAL HepG2 Assay for human T-Cell-Factor with beta-catenin (TCF/b-cat) (AID 2282965). The conditions noted are these: HepG2 TCF/beta-catenin cis-reporter transcription, actives raise or lower the signal. Summed up: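 Measured: reporter mRNA in HepG2 transiently transfected with cis-promoter reporter units, 24 h after chemical addition. Fitting was bidirectional, DMSO as negative control.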

The nature of assay [15]: ATG_TAL_CIS: Attagene CIS-FACTORIAL HepG2 Assay for human TAL Basal Promoter (AID 2282966).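 Further: background control endpoint measuring basal TAL promoter reporter mRNA not a specific factor.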 Particulars: HepG2 Attagene cis-factorial TAL promoter reporter; actives raise or lower the signal. The gist of the method:
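HepG2 cells were transiently transfected with promoter-driven multiplexed reporter units and dosed for 24 h. Reporter mRNA was measured by RT-PCR with capillary electrophoresis fluorescence; bidirectional fits used DMSO as baseline, serving as a background control.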

Assay [16] can be described thus: ATG_TGFb_CIS: Attagene CIS-FACTORIAL HepG2 Assay for human Transforming Growth Factor (TGF) (AID 2282967). The conditions noted are these: HepG2 Attagene CIS TGFb reporter, mRNA transcription; actives raise or lower the signal. The gist of the method:
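Transcript-level reporter readout: HepG2 transfectants, 24 h exposure, RNA to cDNA, reporter-specific PCR, fluorescent primer extension, capillary sizing against ROX standards. Gain- or loss-of-signal relative to DMSO.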

A short description of assay [17]: ATG_VDRE_CIS: Attagene CIS-FACTORIAL HepG2 Assay for human Vitamin D Receptor Element (VDRE) (AID 2282968). Particulars: HepG2 VDRE cis-reporter transcription, actives raise or lower the signal. The gist of the method:
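In transiently transfected HepG2 liver cells, gain or loss of reporter mRNA after 24 h exposure is scored relative to DMSO, using fluorescence detection by capillary electrophoresis of RT-PCR products.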

Assay [18] can be described thus: ATG_PBREM_CIS: Attagene CIS-FACTORIAL HepG2 Assay for human Phenobarbital-responsive Enhancer Module (PBREM) (AID 2282955). The conditions noted are these: HepG2 PBREM cis-reporter, Attagene multiplexed transcription; actives raise or lower the signal. Summed up: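 Reporter mRNA read by RT-PCR, 6-FAM primer extension, HpaI digestion and capillary electrophoresis. Transfected HepG2 cells, 24 h compound exposure. Gain or loss of signal fitted bidirectionally relative to DMSO baseline.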

Assay [19] is described as follows: ATG_PPRE_CIS: Attagene CIS-FACTORIAL HepG2 Assay for human Peroxisome Proliferator-activated Response Element (PPRE) (AID 2282958). Particulars: HepG2 PPRE cis-element reporter, Attagene transcription factor profiling; actives raise or lower the signal. The gist of the method:
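Read-out: fluorescent reporter mRNA fragments resolved by capillary electrophoresis after RT-PCR. HepG2 cells carried transiently transfected PPRE-driven cis reporter constructs and were dosed for 24 h; gain or loss of signal fitted relative to DMSO.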

Assay [20] in a line: ATG_M_06_CIS: Attagene CIS-FACTORIAL HepG2 Assay for M06 Transcription Factor (Internal Marker) (AID 2282950). Particulars: HepG2 Attagene CIS-FACTORIAL M06 internal marker reporter; actives raise or lower the signal. Summed up:
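Fluorescence-labelled RT-PCR products from cis-promoter reporter units, cut with HpaI and resolved by capillary electrophoresis, give the signal. Cells are human HepG2, dosed for 24 h. Serves as background control, fitted relative to DMSO.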

The source made the active and inactive calls. How the source made its calls: active means hit-call score of the fitted dose curve at least 0.9, where 1 is the maximum; inactive means score below 0.9.

The values below come from PubChem BioAssay (EPA / NIEHS).

Chain of Transcription factor Sp1 (Homo sapiens) (P08047 whole entry, looked up): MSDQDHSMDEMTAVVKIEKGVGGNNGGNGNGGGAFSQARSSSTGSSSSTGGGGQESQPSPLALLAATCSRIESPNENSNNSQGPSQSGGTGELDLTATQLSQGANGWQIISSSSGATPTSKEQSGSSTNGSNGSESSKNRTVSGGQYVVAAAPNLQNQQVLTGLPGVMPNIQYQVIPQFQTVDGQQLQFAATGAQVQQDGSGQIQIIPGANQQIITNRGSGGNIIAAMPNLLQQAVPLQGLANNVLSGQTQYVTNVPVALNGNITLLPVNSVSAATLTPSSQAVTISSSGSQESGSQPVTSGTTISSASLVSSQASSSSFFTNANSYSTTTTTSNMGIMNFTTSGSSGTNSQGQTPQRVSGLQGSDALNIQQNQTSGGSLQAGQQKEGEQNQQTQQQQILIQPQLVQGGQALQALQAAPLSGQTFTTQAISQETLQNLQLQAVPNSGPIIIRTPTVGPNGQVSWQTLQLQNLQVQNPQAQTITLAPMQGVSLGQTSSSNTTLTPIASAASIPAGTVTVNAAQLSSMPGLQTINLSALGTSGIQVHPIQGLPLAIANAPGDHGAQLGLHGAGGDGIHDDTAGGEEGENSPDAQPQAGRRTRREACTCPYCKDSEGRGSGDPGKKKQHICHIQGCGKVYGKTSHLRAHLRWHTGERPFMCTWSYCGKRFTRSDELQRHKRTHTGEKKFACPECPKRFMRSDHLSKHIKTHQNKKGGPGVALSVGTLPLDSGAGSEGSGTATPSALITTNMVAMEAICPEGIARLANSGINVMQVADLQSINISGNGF
Chain of Paired box protein Pax-6 (Homo sapiens) (P26367 whole entry, looked up): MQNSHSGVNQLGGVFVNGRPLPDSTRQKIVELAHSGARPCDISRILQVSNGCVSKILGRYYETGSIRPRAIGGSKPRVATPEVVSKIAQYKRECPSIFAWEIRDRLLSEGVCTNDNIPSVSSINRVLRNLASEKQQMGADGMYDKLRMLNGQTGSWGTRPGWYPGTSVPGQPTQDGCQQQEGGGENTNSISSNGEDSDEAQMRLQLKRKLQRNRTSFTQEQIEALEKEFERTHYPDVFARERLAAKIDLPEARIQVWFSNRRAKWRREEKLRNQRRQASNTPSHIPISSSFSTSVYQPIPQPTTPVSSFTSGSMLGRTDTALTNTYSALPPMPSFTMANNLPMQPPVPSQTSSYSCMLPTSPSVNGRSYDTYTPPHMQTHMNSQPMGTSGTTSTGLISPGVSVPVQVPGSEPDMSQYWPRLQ
Chain of Heat shock factor protein 1 (Homo sapiens) (Q00613 whole entry, looked up): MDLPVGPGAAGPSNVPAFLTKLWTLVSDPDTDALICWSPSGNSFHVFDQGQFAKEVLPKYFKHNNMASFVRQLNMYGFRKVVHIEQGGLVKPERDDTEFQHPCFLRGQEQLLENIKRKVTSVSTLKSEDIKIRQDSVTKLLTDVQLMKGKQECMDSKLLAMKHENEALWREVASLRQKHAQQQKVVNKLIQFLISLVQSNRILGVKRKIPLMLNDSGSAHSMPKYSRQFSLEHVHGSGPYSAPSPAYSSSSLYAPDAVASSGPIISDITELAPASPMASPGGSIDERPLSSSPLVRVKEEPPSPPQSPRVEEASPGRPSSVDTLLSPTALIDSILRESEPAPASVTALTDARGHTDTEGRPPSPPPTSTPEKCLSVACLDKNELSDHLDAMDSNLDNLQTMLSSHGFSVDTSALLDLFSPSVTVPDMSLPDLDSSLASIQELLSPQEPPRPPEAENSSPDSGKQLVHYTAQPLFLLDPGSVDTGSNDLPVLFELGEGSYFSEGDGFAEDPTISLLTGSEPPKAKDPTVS
Chain of Hypoxia-inducible factor 1-alpha (Homo sapiens) (Q16665 whole entry, looked up): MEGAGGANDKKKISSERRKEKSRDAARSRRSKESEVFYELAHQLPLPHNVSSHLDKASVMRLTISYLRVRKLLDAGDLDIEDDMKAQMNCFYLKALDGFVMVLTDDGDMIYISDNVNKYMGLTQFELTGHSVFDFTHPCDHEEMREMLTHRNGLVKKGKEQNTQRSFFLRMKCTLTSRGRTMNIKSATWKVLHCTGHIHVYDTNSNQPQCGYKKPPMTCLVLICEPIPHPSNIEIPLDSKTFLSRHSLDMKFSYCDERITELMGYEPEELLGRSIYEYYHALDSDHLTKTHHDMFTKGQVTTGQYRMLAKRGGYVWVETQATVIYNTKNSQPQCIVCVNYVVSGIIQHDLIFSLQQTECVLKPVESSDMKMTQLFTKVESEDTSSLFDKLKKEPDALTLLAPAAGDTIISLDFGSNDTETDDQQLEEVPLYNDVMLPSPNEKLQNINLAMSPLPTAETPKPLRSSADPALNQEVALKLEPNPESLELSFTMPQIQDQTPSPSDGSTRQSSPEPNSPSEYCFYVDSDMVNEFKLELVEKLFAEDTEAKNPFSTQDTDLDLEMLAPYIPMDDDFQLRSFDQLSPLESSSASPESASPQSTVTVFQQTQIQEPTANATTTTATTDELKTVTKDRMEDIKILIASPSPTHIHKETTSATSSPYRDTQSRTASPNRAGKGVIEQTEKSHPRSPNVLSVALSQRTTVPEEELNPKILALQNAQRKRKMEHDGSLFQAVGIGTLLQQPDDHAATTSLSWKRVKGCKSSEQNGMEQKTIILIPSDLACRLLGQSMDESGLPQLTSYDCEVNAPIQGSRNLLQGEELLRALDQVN

On to `NNCCO`, for which the outcome in assay [1], in [2], in [3], in [4], in assay [5] and in [6] was inactive. Besides, the result in [7], in assay [9], in [10], in [11], in assay [12] and in [13] was inactive. Also, the molecule was classed as inactive in [14], in assay [15], in assay [16] and in [17]. Also, in assay [8], the AC50 (commonly the concentration at which the activity in the assay is half-maximal) is 25.4 µM (active).
Regarding `O=[N+]([O-])c1ccc(Nc2ccccc2)cc1`, the call in [1], in assay [2], in assay [3], in assay [4], in assay [6] and in [8] was inactive. The call in assay [9], in [10], in assay [11], in assay [12], in assay [13] and in assay [14] was inactive. Besides, the call in [15] and in [16] was inactive. In addition, the AC50 in assay [5] is 80.4 µM (active); in assay [18], 23.8 µM (active); in assay [7], 26.9 µM (active); in assay [17], 19.2 µM (active).
On to `CCOC(=O)OC1=C(c2cc(C)ccc2C)C(=O)NC12CCC(OC)CC2` (configuration not stated), for which the call in assay [1], in assay [2], in assay [3], in assay [4], in assay [5] and in assay [18] was inactive. Also, the outcome in assay [6], in assay [7], in assay [19], in assay [8], in assay [9] and in assay [10] was inactive. Besides, the molecule was classed as inactive in assay [11], in assay [12], in [13], in [14], in [15] and in [16]. In addition, the result in assay [17] was inactive.
For the molecule `CC(C)C(C)(N)C#N` (configuration not stated), the call in [1], in assay [2], in [3], in assay [4], in assay [5] and in assay [18] was inactive. Also, the call in [8], in [10], in assay [11], in [12], in assay [13] and in [15] was inactive. In assay [17], the molecule was classed as inactive.
Take `O=c1[nH]c2ccccc2n1C1CCN(CCCC(c2ccc(F)cc2)c2ccc(F)cc2)CC1`: the molecule was called inactive in assay [1], in assay [20], in assay [3], in [4], in [5] and in [6]. For the same molecule, the call in assay [7], in [8], in assay [9], in assay [10], in assay [12] and in assay [13] was inactive. In addition, the outcome in [14], in assay [15], in [16] and in assay [17] was inactive. For the same molecule, the AC50 in assay [11] is 3.71 µM (active).
As to `CCOC(=O)CCN(SN(C)C(=O)Oc1cccc2c1OC(C)(C)C2)C(C)C`, the outcome in assay [1], in assay [2], in assay [3], in assay [18], in assay [6] and in assay [19] was inactive. Moreover, the result in assay [8], in [9], in assay [10], in assay [12], in assay [13] and in assay [15] was inactive. Also, the half-maximal activity concentration (AC50) is 184 µM (active) in [4], 142 µM (active) in [5], 26.5 µM (active) in assay [7] and 100 µM (active) in assay [11].
For the molecule `C=CCOC(N)=O`, the molecule was called inactive in assay [1], in [2], in assay [3], in [4], in assay [5] and in [18]. Moreover, the result in [6], in assay [7], in assay [19], in assay [8], in [10] and in assay [12] was inactive. Moreover, the molecule was classed as inactive in [13], in assay [14], in [15], in assay [16] and in [17].
